We go through 64 molecules from PubChem BioAssay AID2546 (National Center for Advancing Translational Sciences (NCATS), 2010).

In all, about 310,000 compounds went through this assay and about 11,000 (3.5%) were called active. Another 8% or so got no clear call; they are omitted. This excerpt belongs to a sample that is enriched for actives. A number with no mark means an inactive call. Calls follow the shape of the dose curve; as a rule, active = well fitted inhibition curve with a large enough effect; inconclusive = small, poorly fitted or top-dose-only effect, or effect the other way; inactive = flat fitted curve, though single readings scatter.
% is scaled to controls: 0 for no effect and ±100 for the full control effect; potency is read from the fitted curve at half-maximal effect.

This experiment can be described thus: VP16 counterscreen qHTS for inhibitors of ROR gamma transcriptional activity.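 Also: Gal4-VP16 expression switched on by copper sulfate through the metallothionein promoter; nearly all actives have a fitted effect of over 50% in size.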 To be noted: Drosophila S2 Gal4-VP16 UAS-luciferase, luminescence, 20 h; series mostly up to 53.6 µM; activity, negative = inhibition: at the top concentration.
On to `CCOC(=O)C1(Cc2ccccc2C)CCCN(C(=O)CN2C(=O)CSC2=O)C1` (centres undefined), for which the “activity, negative = inhibition” value is -7.58%.

Regarding `CCN(CC(=O)Nc1cccc(S(N)(=O)=O)c1)Cc1nc2ccccc2c(=O)[nH]1`, the Potency is 7.94 µM (active).

In the case of `S=C(Nc1ccc(Br)cc1)NC1CCN(Cc2ccccc2)CC1`, the Potency was 15.8 µM (active).

Consider `COCCN(CC(=O)Nc1ccccc1C)S(=O)(=O)c1ccc(S(=O)(=O)N2CCCC2)cc1`, for which the activity, negative = inhibition is -1.46% [at 0.365 µM].

As to `O=C(Nc1ccc2nc3n(c(=O)c2c1)CCCCC3)c1ccccc1Cl`, the “activity, negative = inhibition” value was -19.2%.

Take `CC(C)(C)OC(=O)NNc1c2ccccc2nc2ccccc12`: the “activity, negative = inhibition” value is -22.6%.

Turning to `CCOC(=O)[C@@H]1[C@H]2COc3cc(OC)ccc3[C@H]2N2C(=O)N(c3ccc(F)cc3)C(=O)[C@]12C`, the “activity, negative = inhibition” value was 11.4%.

Regarding `CCC(C)(C)NC(=O)CN(C(=O)CCC(=O)Nc1nccs1)c1ccc2c(c1)OCO2`, the “activity, negative = inhibition” value is 13.8%.

Turning to `C(=N\n1cnnc1)/c1cccnc1`, the “activity, negative = inhibition” value was -11.9%.

Take `C/C(=N\O)C1(C)N(O)C(C)(C)C(c2ccc(Br)cc2)=[N+]1[O-]` (centres undefined): the “activity, negative = inhibition” value was 24.1%.

Turning to `CSCC[C@H](NC(=O)N1CCn2c1nc1ccccc12)C(=O)NC1CCCCC1`, the “activity, negative = inhibition” value is 0.703%.

Turning to `O=C(NCc1ccccn1)Nc1ccc(F)cc1`, the Potency entry was “inactive”.

Consider `COc1ccc(C(CCN2CCOCC2)c2c(OC)cc(OC)c3c2OC(=O)CC3c2ccc(OC)cc2)cc1` (centres undefined), for which the “activity, negative = inhibition” value was -26.9%.

Take `Cc1cc(C(C)(C)C)n2nc(C)c(-c3ccccc3)c2n1`: the “activity, negative = inhibition” value is -4.74%.

Turning to `CCOc1ccc2nc(Nc3nc4ccc(NC(C)=O)cc4s3)sc2c1`, the Potency was 7.08 µM (active).

Consider `CCCCn1c(SCC(=O)NCC2CCCO2)nc2ccc(N3CCOCC3)cc2c1=O` (centres undefined), for which the Potency is 11.2 µM (active).

As to `CCC(=O)N(CCc1ccccc1)Cc1cc2cc(C)ccc2[nH]c1=O`, the “activity, negative = inhibition” value was -0.886%.

In the case of `NC(=O)c1oc2ccccc2c1NC(=O)Cc1ccccc1`, the “activity, negative = inhibition” value is -5.97%.

In the case of `CC(C)=CCCC(C)CN1CCC(n2nccc2NC(=O)c2ccccc2)CC1` (centres undefined), the “activity, negative = inhibition” value was 2.6%.

As for `CSc1ncccc1C(=O)Nc1ccc(C)cn1`, the “activity, negative = inhibition” value was 3.04%.

In the case of `CCN(C(=O)c1cc([N+](=O)[O-])ccc1NCc1cccnc1)c1ccccc1`, the “activity, negative = inhibition” value was -7.93%.

For the molecule `Cc1csc(NC(=O)NC2(C(F)(F)F)Oc3ccccc3O2)n1`, the “activity, negative = inhibition” value is 1.3%.

Take `CCN(C(=O)CN1C(=O)/C(=C/c2ccc(F)cc2)SC1=S)C1CCS(=O)(=O)C1` (centres undefined): the “activity, negative = inhibition” value is -1.96%.

In the case of `CC(C)(c1ccccc1)c1ccc(OCCN2CCCC2)cc1`, the “activity, negative = inhibition” value was -7.2%.

As for `Cc1ccc(C2=Nc3c(ccc4ccccc34)C(c3ccncc3)=NN2)cc1`, the “activity, negative = inhibition” value is 3.1%.

Regarding `Cc1ccc(C)c(NC(=O)c2cc(-c3cc(C)cc(C)c3O)n[nH]2)c1`, the “activity, negative = inhibition” value was 3.11%.

For the molecule `O=S(=O)(/C=C/c1ccccc1)N1CCNCC1`, the “activity, negative = inhibition” value was 4.26%.

As for `CCC1Sc2ccc(S(=O)(=O)CCC(=O)NCc3cccs3)cc2NC1=O` (centres undefined), the “activity, negative = inhibition” value is -3.04%.

In the case of `CN(Cc1cccnc1)C(=O)c1cc(COc2ccc3ncccc3c2)on1`, the Potency is 2.82 µM (active).

With `CC(C)NC(=S)NN=C1CCCCCCCCCCC1`, the Potency was 5.01 µM (active).

For `O=C(Nc1nc2ccc([N+](=O)[O-])cc2s1)c1ccc(S(=O)(=O)N2CCCc3ccccc32)cc1`, the Potency is 3.98 µM (active).

With `COc1ccccc1NC(=O)c1ccc(C)s1`, the “activity, negative = inhibition” value is 6.7%.

Regarding `CCOc1cc(C(=S)N2CCOCC2)ccc1OS(=O)(=O)c1ccc(Br)cc1`, the “activity, negative = inhibition” value is 2.61%.

As to `S=C(NNC(=S)NC1CC2C=CC1C2)NC1CC2C=CC1C2` (centres undefined), the “activity, negative = inhibition” value is 4.85%.

Take `COc1ccccc1CN(C)C(=O)c1cc2ccccc2o1`: the “activity, negative = inhibition” value was 23.3%.

In the case of `COc1ccc(-c2nc(SCC(=O)N3CCCC3)n[nH]2)cc1`, the “activity, negative = inhibition” value is 0.997%.

On to `Cc1ccccc1C(=O)NC(=S)Nc1ccc(N2CCN(C(=O)c3ccccc3)CC2)cc1`, for which the Potency is 5.62 µM (active).

On to `Cc1ccc(-n2[nH]c(C)c(/C=N/NC(=O)c3cccc([N+](=O)[O-])c3)c2=O)cc1C`, for which the Potency is 0.891 µM (active).

For `CNC[C@H](CC1CCCCC1)NC[C@H](NCCC1CCCC1)[C@H](C)O`, the “activity, negative = inhibition” value is 0.758%.

In the case of `COc1ccc(NC(=O)C/C(C)=N/NC(=O)c2cnccn2)cc1Cl`, the “activity, negative = inhibition” value is 21.2%.

On to `Oc1cccc(C2c3[nH]c4ccccc4c3CCN2Cc2cnn(-c3ccccc3)c2)c1` (centres undefined), for which the “activity, negative = inhibition” value was -0.197%.

Consider `CC(=O)Nc1ccc(S(=O)(=O)N(C)c2nc3ccccc3nc2Cl)cc1`, for which the “activity, negative = inhibition” value was 11.5%.

Regarding `CCn1cc(S(=O)(=O)c2cccc(C)c2)c(=O)c2cc(F)c(N3CCN(C)CC3)cc21`, the “activity, negative = inhibition” value is 0.516%.

Consider `CCc1ccc(/C=N/NC(=O)c2ccc(OC3CCCC3)cc2)s1`, for which the Potency is 11.2 µM (active).

With `O=C1c2ccccc2C(=O)N1CCOc1ccc(F)cc1`, the “activity, negative = inhibition” value is 3.46%.

With `CCOC(=O)/C(C#N)=C/c1ccc(N2CCCCC2)cc1`, the “activity, negative = inhibition” value was -4.63%.

Take `COc1ccc(-c2csc(NC3OC(=O)c4ccccc43)n2)cc1` (centres undefined): the “activity, negative = inhibition” value was 9.71%.

As for `O=C(N/N=C/c1ccc([N+](=O)[O-])o1)c1cn(-c2ccccc2)nc1-c1ccc(F)cc1`, the “activity, negative = inhibition” value was 0.475%.

Turning to `COc1ccc(-c2nc(N)ncc2-c2ccc(Cl)cc2)c(O)c1`, the “activity, negative = inhibition” value was 3.63%.

In the case of `CCc1ccccc1NC1c2ccccc2C(=O)N1c1cccnc1` (centres undefined), the “activity, negative = inhibition” value is 7.01%.

For `O=C(CCN1c2ccccc2Sc2ccccc21)Nc1ccccc1`, the “activity, negative = inhibition” value was -5.2%.

For the molecule `Cc1ccc(O)c(CNc2nc3ccccc3[nH]2)c1`, the “activity, negative = inhibition” value was 2.12%.

Consider `CCOc1cc(C2/C(=C(/O)c3ccc(S(=O)(=O)N4CCCCC4)cc3)C(=O)C(=O)N2CCOC)ccc1O` (centres undefined), for which the “activity, negative = inhibition” value was -12.6%.

`Cc1cccnc1CCNC(=O)C1CCC(=O)N(Cc2cccc(F)c2)C1` (centres undefined): the “activity, negative = inhibition” value was -1.61%.

`COc1nc(-c2ccc(Cl)cc2)ccc1-c1noc(-c2cccs2)n1`: the “activity, negative = inhibition” value was -2.8%.

On to `O=C(Nc1ccccc1Cl)Nn1cnnc1`, for which the “activity, negative = inhibition” value is -1.62%.

Regarding `O=S(=O)(c1cccc(Cn2nnc(-c3ccc(F)cc3)n2)c1)N1CCOCC1`, the Potency was 11.2 µM (active).

`CS(=O)(=O)c1ccc2nc(NC(=O)c3ccc(N4CCCC4=O)cc3)sc2c1`: the “activity, negative = inhibition” value was -7.58%.

Turning to `COCCN1C(=O)C(=O)/C(=C(/O)c2ccc(S(=O)(=O)N3CCOCC3)cc2)C1c1ccc(O)c(OC)c1` (centres undefined), the “activity, negative = inhibition” value was 3.48%.

Turning to `O=C(c1ccc2nc(N3CCOCC3)sc2c1)N1CCN(c2ccc(Cl)cc2)CC1`, the “activity, negative = inhibition” value was -4.01%.

On to `CCc1nccn1CCC(=O)N1CCCC(N2CCN(c3ccccc3F)CC2)C1` (centres undefined), for which the “activity, negative = inhibition” value was -2.05%.

In the case of `CCCc1cc(C(=O)N2CCCC(CO)(CCCc3ccccc3)C2)n(C)n1` (centres undefined), the “activity, negative = inhibition” value is 3.03%.

`OCCNc1nc2ccccc2n1-c1ncnc2sc3c(c12)CCC3`: the Potency was 10 µM (active).

`COc1ccc(CNC(=O)c2c[nH]c3c(OC)cc(OC)cc3c2=O)cc1`: the “activity, negative = inhibition” value is 2.18%.
